# RORgamma inh: qHTS for inhibitors of ROR gamma transcriptional activity. Nuclear receptor ROR-gamma (Mus musculus), P51450. Drosophila S2 Gal4-RORgamma UAS-luciferase reporter, 20 h. Potency, µM (highest dose often 53.6 µM), usual class: inhibitors. hit rate 5.4% among 310,000. AID 2551, 2010; also: nearly all actives have a fitted effect of over 60% in size
# Target sequence (P51450 whole entry, looked up, the tested form may be a part): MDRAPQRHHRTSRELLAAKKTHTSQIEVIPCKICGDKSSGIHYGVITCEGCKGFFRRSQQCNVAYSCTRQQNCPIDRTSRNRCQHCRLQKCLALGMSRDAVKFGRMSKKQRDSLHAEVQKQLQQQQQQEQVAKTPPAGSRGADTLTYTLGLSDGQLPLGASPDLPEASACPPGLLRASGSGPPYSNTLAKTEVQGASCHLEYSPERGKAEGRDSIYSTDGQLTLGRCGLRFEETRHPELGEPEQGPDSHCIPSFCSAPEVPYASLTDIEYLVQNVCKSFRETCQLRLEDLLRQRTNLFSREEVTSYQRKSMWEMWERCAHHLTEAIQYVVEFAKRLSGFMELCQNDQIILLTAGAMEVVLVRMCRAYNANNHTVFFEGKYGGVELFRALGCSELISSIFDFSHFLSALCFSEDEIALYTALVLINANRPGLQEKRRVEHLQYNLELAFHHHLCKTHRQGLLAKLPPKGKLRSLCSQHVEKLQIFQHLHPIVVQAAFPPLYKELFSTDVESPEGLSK
#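 Read-out: Photinus luciferase luminescence; inhibitors lower reporter signal. Insect Schneider cells with Gal4-ROR gamma fusion under metallothionein promoter, UAS reporter; 700 uM final copper sulfate induction, 20 hr, ambient temperature.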
# B2AR arrestin: qHTS assay of beta-arrestin-biased ligands of beta2-adrenergic receptor. Beta-2 adrenergic receptor (Homo sapiens), P07550. beta-arrestin recruitment to beta2AR, cell-based reporter. Potency, µM (highest dose often 46.1 µM), actives largely listed as activators. hit rate 0.02% among 330,000. AID 492947, 2010; also: nearly all actives have a fitted effect of over 65% in size
# Gal4-VP16 FLuc: VP16 counterscreen qHTS for inhibitors of ROR gamma transcriptional activity. Drosophila S2 Gal4-VP16 UAS-luciferase, luminescence, 20 h. Potency, µM (titrated, usually from 53.6 µM), most hits filed as inhibitors. hit rate 3.5% among 310,000;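 also: Gal4-VP16 expression switched on by copper sulfate through the metallothionein promoter; nearly all actives have a fitted effect of over 50% in size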
# ELG1 DNA repair: qHTS screen for small molecules that inhibit ELG1-dependent DNA repair in human embryonic kidney (HEK293T) cells expressing luciferase-tagged ELG1. HEK293T ELG1-luciferase reporter, luminescence, 16 h; DNA damage induced by 5-fluorouridine. Potency, µM (highest dose often 46.1 µM), usual class: inhibitors. hit rate 2.3% among 330,000; also: nearly all actives have a fitted effect of over 55% in size
#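 Step one: seed 2,000 cells per well. Step two: pin-transfer compound or DMSO alongside 5-fluorouridine. Step three: incubate 16 hr, 37 °C, 5% CO2. Step four: add ONE-Glo, wait 30 min, read luminescence.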
# TSHR antagonist: Antagonists of the Thyroid Stimulating Hormone Receptor: HTS campaign; Thyrotropin receptor (Homo sapiens), P16473; TSHR-expressing cells, TSH-stimulated cAMP HTRF, 2 h; stronger effect = lower value; activity change, negative = inhibition, % at 11.5 µM; hit rate 0.2% among 330,000;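 active = activity change below a set negative limit, meaning inhibition stronger than a set level, cut at about -70% in these data; inconclusive = activity change between two set negative limits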
#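 Cell-based HTRF cAMP assay; TSHR cells + compound, TSH EC80 (4nM final), 2 h, 37 deg C. Lysis with anti-cAMP cryptate and cAMP-d2, 30 min RT, read 665/620 nm.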
# A number is an active result; . = inactive; ? = inconclusive; / = no result given; [ ] = remark or other dose. Sampled rows, rich in hits. Any-hit rate of the full collection: about 7.5%. Unless noted, calls follow the shape of the dose curve; as a rule, active = well fitted curve in the direction sought with a large enough effect; inconclusive = small, poorly fitted or top-dose-only effect, or another doubt; inactive = no such curve, though single readings can be large; an effect the other way counts as inactive or inconclusive.
SMILES,RORgamma inh,B2AR arrestin,Gal4-VP16 FLuc,ELG1 DNA repair,TSHR antagonist
Cc1ccc(C)c(NC(=S)NC(NC(=O)/C=C/c2ccccc2)C(Cl)(Cl)Cl)c1 (centres undefined),5µM,.,11µM,.,.
COc1ccc(N2CCC(CNC(=S)Nc3cc(C)ccc3C)C2)cc1 (centres undefined),1.8µM,.,10µM,?,.
O=C(CSc1n[nH]c(-c2ccccn2)n1)Nc1ccccc1,?,.,?,?,.
Cc1ccc(-c2nc(-c3ccncc3)no2)cc1,14µM,.,?,?,.
O=[N+]([O-])c1ccc(/C=N\NS(=O)(=O)c2ccc(F)cc2)o1,?,.,14µM,.,.
CCNC(=S)N1CCN(Cc2ccccc2)CC1,.,.,.,.,.
O=C(c1ccccc1[N+](=O)[O-])N1N=C(c2ccccc2)CC1(O)C(F)(F)F (centres undefined),?,.,.,.,.
CCN(CC)S(=O)(=O)c1cccc(C(=O)N/N=C/c2ccc([N+](=O)[O-])o2)c1,10µM,.,?,?,.
CN(C)c1ccc(-c2cc(C3C4C=CCCC4(C)C(=O)N3Cc3ccccc3)ccc2F)cc1 (centres undefined),.,/,.,/,/
COc1cc2cc(CN(Cc3cccnc3)C(=O)Nc3ccccc3)c(=O)[nH]c2cc1OC,.,.,.,7.3µM,.
CCOc1ccccc1-c1nc(CN2CCCN(C(=O)c3ccco3)CC2)c(C)o1,.,.,.,.,.
C=COCC1CN2C(CCC(C)C2c2ccc(Br)cc2)C(=O)O1 (centres undefined),.[10 µM],/,.[10 µM],/,/
CCC1NC(=S)NC(C)=C1C(=O)c1ccccc1 (centres undefined),10µM,.,.,.,.
CN1CCC2(CCN3CCc4c(oc5ccccc45)C3C2)N(C)C1=O (centres undefined),/,/,/,/,.
CC(C)CCC[C@@H](C)[C@H]1CC[C@H]2[C@@H]3CC[C@@H]4C[C@H](O)CC[C@]4(C)[C@H]3CC[C@]12C,.,/,.,/,/
COc1ccc(/C=C2\COc3ccccc3C2=O)c(OC)c1,.,.,.,?,.
COc1cc(-c2nc3ccc4ccccc4c3c3c2CCC3)cc(OC)c1OC,5.6µM,.,22µM,?,.
COc1cccc(CNC(=O)c2ccc(C)c(NC3=NC4CS(=O)(=O)CC4S3)c2)c1 (centres undefined),.,.,.,.,.
COc1ccc(/C=C/C(=O)Nc2ccccc2F)cc1S(=O)(=O)N1CCOCC1,/,.,/,?,.
O=c1ccn(-c2cccc(C(F)(F)F)c2)nc1-c1ccn(-c2ccccc2F)n1,.,.,.,?,.
c1nc(NCc2ccc3c(c2)OCO3)c2cc(-c3ccoc3)ccc2n1,/,.,/,1.64µM,.
Cc1cc(SCC(=O)N/N=C/c2ccc(O)c(O)c2O)c(C)cc1Br,2.82µM,.,?,.,.
O=C(N/N=C/c1cc(Cl)ccc1O)c1ccc(Br)cc1,2.8µM,.,?,?,.
COc1ccc(C(=O)CC(=O)C(=O)Nc2cccc(C(C)=O)c2)cc1,.,.,.,.,.
COc1cc2c(cc1OC)C1O[C@](c3ccsc3)(C2)Oc2cc(-c3ccccc3)oc(=O)c21,.[10 µM],.[9.22 µM],.[10 µM],/,/
SMILES,RORgamma inh,B2AR arrestin,Gal4-VP16 FLuc,ELG1 DNA repair,TSHR antagonist
CCc1ccc(-c2nc(CSCC(=O)N3CCN(c4ccccn4)CC3)c(C)o2)cc1,?,.,12.6µM,?,.
O=C(Cc1ccccc1)N/N=C/c1ccc2cccc(O)c2n1,7.94µM,.,?,.,.
N/C(=N\OC(=O)c1cc(-c2ccccc2)nc2ccccc12)c1ccccn1,.,.,.,18µM,.
Cc1ccccc1Cc1c(C)nc2c(C(=O)NCc3ccc4c(c3)OCO4)cnn2c1C,.,.,.,.,.
COc1ccc(CCCc2n[nH]c(=S)n2C)cc1C,5µM,.,.[10 µM],.,.
COc1ccc(C)cc1NS(=O)(=O)c1ccc(Cl)nc1,/,.,/,.,.
CC(Oc1ccc(Cl)cc1)C(=O)NNC(=S)NC(=O)c1ccco1 (centres undefined),12.6µM,.,?,.,.
CCN(CC)CCNC(=O)c1ccc(Cl)c(S(=O)(=O)Nc2ccc(Cl)cc2)c1,?,.,20µM,.,.
C=C(C)C(O)/C=C/c1cccc(OC)c1 (centres undefined),?,/,.[10 µM],/,/
Cc1ccc(-c2nc(=S)c3c(n2Cc2ccco2)CCCC3)cc1,.,.,.,.,.
Cc1ccc(-n2nc3c(=O)n(CC(=O)NC(C)CCc4ccccc4)nc(C)c3c2C)cc1 (centres undefined),.,.,.,0.65µM,.
COC(=O)C1=C(C)N(Cc2ccccc2)C2=C3C(=O)N(C)C(=O)C3[C@@](O)(C(=O)OC)C(=O)N2C1c1ccccc1 (some centres undefined),.[10 µM],/,.[10 µM],/,/
CCc1cccc(NC(=S)Nc2cccc3ccccc23)c1,3.98µM,.,7.94µM,.,.
CCOc1cccc(=O)c2c(C)n(Cc3ccco3)c(C)c12,.,.,3.5µM,?,.
CC(C)c1nc(=S)c2ccccc2[nH]1,5.62µM,.,10µM,.,.
Oc1ccccc1N1CCN(c2ncnc3scc(-c4ccc(F)cc4)c23)CC1,.,.,.,9.2µM,.
COC(=O)CSc1nnc(-c2ccccc2O)n1-c1ccc(C)cc1,?,.,?,.,.
O=C(Cc1ccc(Cl)cc1Cl)Nc1ccncc1Cl,.,.,5.6µM,?,.
COc1cccc([C@@H]2Oc3ccc(OC)cc3/C(=N/O[C@@H](C)CN3CCCCc4nc(C)c(C)cc43)[C@@H]2O)c1,.[10 µM],/,.[10 µM],/,/
COc1ccc2cc(C(=O)C3CCCN(C(=O)Cc4c(C)noc4C)C3)ccc2c1 (centres undefined),.,.,.,.,.
Cc1cccc(OCc2n[nH]c(=S)o2)c1C,?,.,.,.,.
CCCCCCCc1cc2c(cn1)=C(OC)C(C)(OC(C)=O)C(=O)C=2Cl (centres undefined),.,/,.,/,/
COCCCNC(=S)N/N=C/c1ccc2ccccc2c1,4.5µM,.,18µM,.,.
COC(=O)C/C=C\[C@@H](C)[C@@H](/C=N\O[C@@H](C)c1cn([C@H](CO)Cc2ccccc2)nn1)NS(=O)(=O)c1ccc(C)cc1,.[10 µM],/,.[10 µM],/,/
Cc1cc(O)ccc1NC(=S)NC(=O)c1cncc(Br)c1,0.794µM,.,0.562µM,.,.
SMILES,RORgamma inh,B2AR arrestin,Gal4-VP16 FLuc,ELG1 DNA repair,TSHR antagonist
Cc1nn(CC2CCCCC2)c(N)c1-c1ccccc1,?,.,11µM,?,.
COCc1nnc(NC(=O)c2ccc(S(=O)(=O)N(C)C3CCCCC3)cc2)o1,1.6µM,.,4.5µM,.,.
COC(=O)c1ccccc1NC(=S)N1CCN(c2ccccc2)CC1,.,.,.,.,.
O=C(O)[C@H]1NCCC[C@H]1C(=O)O,/,/,/,/,.
O=C(NCCNc1ccnc2cc(Cl)ccc12)c1ccccc1F,?,.,11µM,.,.
c1ccc(Oc2nc(N3CCOCC3)nc(N3CCOCC3)n2)cc1,.,.,.,?,.
CCOc1ccc(C(=O)CC(Sc2ccc(C)cc2)C(=O)O)cc1 (centres undefined),4.47µM,.,?,.,.
CCOc1ccc(C(C)=O)cc1COc1ccc(-c2nnco2)cc1,.,.,.,7.3µM,.
COC(=O)c1ccc(Oc2nc(C)cc(Oc3ccccc3)n2)cc1,?,.,.,.,.

# Compound activity (PubChem BioAssay)
